About 83,000 compounds went through this panel and 20% of them were active in at least one assay; those are over-represented in the sample as a whole.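 Compound tested at a single concentration for 48 hours in 96-well plates; a percent growth value below 10 was scored as active.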 A number with no mark means an inactive call. The source made the active and inactive calls.
What follows are molecules tested on MDA-MB-435 melanoma (assay: NCI-60 one-dose screen, 48 h (100 = growth as untreated, 0 = no growth, -100 = all killed)). Details: 10 µM unless noted.

Structure (SMILES) | growth
COc1cc(OC)c(/C=C/c2cc[n+](C)c3ccccc23)c(OC)c1 | 4.33% (active)
CCN(CC)c1ccc(CNc2cc(C)nc3ccc(OC)cc23)cc1 | -16.5% (active)
CCCCCN(CCCCC)CCC[C@@H](C)[C@H]1CC[C@H]2[C@@H]3[C@H](OCCCN)C[C@@H]4C[C@H](OCCCN)CC[C@]4(C)[C@H]3C[C@H](OCCCN)[C@]12C | -13.6% (active)
COc1cc(OC)c(/C=C/S(=O)(=O)Cc2ccc(OC)c(N)n2)c(OC)c1 | 2.24% (active)
CC(=O)C1=C(O)C=C2Oc3c(C(=O)/C=C/c4cc(C(F)(F)F)cc(C(F)(F)F)c4)c(O)c(C)c(O)c3[C@]2(C)C1=O | -33.9% (active)
Cc1cc(Nc2nc(N3CCOCC3)nc3ccccc23)n[nH]1 | 57.4%
COc1cc(OC)c(/C=C/C(=O)c2c(OC)cc(OC)cc2OC)c(OC)c1 | -34.8% (active)
c1ccc(CSc2ncnc3nc[nH]c23)nc1 | 92.3%
C=C(CN1CCN(c2cccc(C(F)(F)F)n2)CC1)c1ccc(C(=O)Nc2ccccc2N)cc1 | -9.74% (active)
CN1CCOCCOCCOc2ccccc2NC(=O)c2nc(cnc2N)-c2ccc(cc2)S1(=O)=O | 58.3%
COc1cc(/C=N/N(C)C)ccc1O | 106%
O=C(/C=C/c1ccc(B(O)O)cc1)/C=C/c1ccc(B(O)O)cc1 | -46.6% (active)
CCC(=O)OCc1cccc(OC)c1 | 97.7%
COc1cnc2c(c1)C(=O)c1c-2n(CCCBr)c(=O)c2cc([N+](=O)[O-])ccc12 | 11.4%

Reference: PubChem BioAssay (NCI)
